Compounds with a hit are over-represented: about 7.4% of the library has one in this group of screens.
FLuc modulator: qHTS profiling assay for firefly luciferase inhibitor/activator using purifed enzyme and Km concentrations of substrates (counterscreen for miR-21 project) | AID 588342, 2011 | Luciferin 4-monooxygenase (Photinus pyralis), P08659 | actives 6.9% (n = 360,000) | purified FLuc, Km substrates, luminescence inhibition | Potency, µM (doses to about 57.5 µM), for inactives: at the top dose activity change, negative = inhibition, hits mostly inhibitors;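 note: plate controls were vehicle for no effect and reference inhibitor for full effect; nearly all actives have a fitted effect of over 55% in size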
Target sequence (P08659 whole entry, looked up): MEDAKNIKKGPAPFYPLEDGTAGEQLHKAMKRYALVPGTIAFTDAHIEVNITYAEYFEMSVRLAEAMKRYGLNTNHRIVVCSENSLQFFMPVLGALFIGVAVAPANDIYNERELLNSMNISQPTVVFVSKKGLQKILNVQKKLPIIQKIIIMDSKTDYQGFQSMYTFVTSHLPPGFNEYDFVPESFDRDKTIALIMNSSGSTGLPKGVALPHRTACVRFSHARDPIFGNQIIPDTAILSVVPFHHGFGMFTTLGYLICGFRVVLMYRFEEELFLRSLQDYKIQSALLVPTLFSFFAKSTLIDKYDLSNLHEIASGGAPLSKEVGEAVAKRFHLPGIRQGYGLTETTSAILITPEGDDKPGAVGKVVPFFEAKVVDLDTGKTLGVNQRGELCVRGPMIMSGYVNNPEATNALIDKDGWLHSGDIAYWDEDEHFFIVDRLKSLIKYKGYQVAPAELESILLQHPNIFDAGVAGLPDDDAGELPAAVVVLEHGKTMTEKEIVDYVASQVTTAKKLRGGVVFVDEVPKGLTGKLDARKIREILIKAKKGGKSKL
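Purified P. pyralis luciferase, 10 nM final, with Km-level 10 uM D-luciferin and 10 uM ATP in 50 mM Tris acetate pH 7.5, 10 mM Mg acetate, 0.01% Tween-20, 0.05% BSA; 6-point qHTS titration about 60 µM downward; luminescence read.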
SMN2 splice enh: qHTS Assay for Enhancers of SMN2 Splice Variant Expression; HEK293 SMN2-luciferase splicing reporter, luminescence, 30-36 h; Potency, µM (titrated, usually from 46.1 µM), without a hit: at the highest dose activity change, positive = activation, actives largely listed as activators; actives 2.8% (n = 210,000); note: % of control where 0% means no effect; nearly all actives have a fitted effect of over 55% in size
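HEK293 cells carry an SMN2 […]–luciferase reporter in which exon 7 inclusion puts luciferase in frame. Cells were plated 10-12 h before compound addition, then incubated 30-36 h at 37C. ONE-Glo luminescence was read; sodium butyrate at 4.5 mM final served as control.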
ELG1 genotox: qHTS screen for small molecules that induce genotoxicity in human embryonic kidney (HEK293T) cells expressing luciferase-tagged ELG1 | HEK293T ELG1-luciferase reporter, luminescence, 16 h | Potency, µM (highest dose often 46 µM), inactives show top-dose activity change, positive = activation, most hits filed as activators | actives 1.3% (n = 330,000) | AID 504466, 2011; note: % of control where 0% means no effect; nearly all actives have a fitted effect of over 60% in size
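16 hr compound incubation (37 °C, 5% CO2) of HEK293T cells carrying luciferase-tagged ELG1; luciferase then measured by ONE-Glo luminescence after 30 min at RT.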
Rab9 promoter act: qHTS Assay for Rab9 Promoter Activators. Huh7 Rab9 promoter-luciferase reporter, luminescence, 24 h. Potency, µM (doses to about 9.22 µM), inactives show at the top dose activation, negative = inhibition, most hits filed as activators. actives 2.8% (n = 320,000); note: % of control where 0% means no effect; nearly all actives have a fitted effect of over 60% in size
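Luminescence from Amplite-detected luciferase (10 minutes, ambient) reports Rab9 promoter activation. Before that, stable Rab9-luciferase Huh7 cells (1500/well, reduced-serum OP-MEM I plus 10% FBS) were exposed to compound for 24 hours at 37C.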
NPC1 prom act: qHTS Assay for NPC1 Promoter Activators. AID 485313, 2010. actives 2.4% (n = 320,000). Potency, µM (highest dose often 9.22 µM), for inactives: top-dose activation, hits mostly activators. Huh7 NPC1 promoter luciferase reporter, 24 h; note: % of control where 0% means no effect; nearly all actives have a fitted effect of over 60% in size
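Huh7 cells stably carrying NPC1 promoter–luciferase, plated in Opti-MEM with 10% FBS for 2 h, were exposed to compound in DMSO for 24 h at 37 °C; luciferase reagent was added for 10 min and luminescence read.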
An asterisk follows results filed as active; u = inconclusive; x = no result shown; [ ] = dose if it differs, or a comment. Calls come from the whole dose curve; as a rule, active = well fitted curve in the direction sought with a large enough effect; inconclusive = small, poorly fitted or top-dose-only effect, or another doubt; inactive = no such curve, though single readings can be large; an effect the other way counts as inactive or inconclusive. Potency is the fitted concentration of half-maximal effect.

SMILES	FLuc modulator	SMN2 splice enh	ELG1 genotox	Rab9 promoter act	NPC1 prom act
CC(C)(C)C(=O)N1CCN(c2nc3ccc(Cl)cc3s2)CC1	11µM*	x	u	u	2µM*
CC(C)CN=C(N)N=C(N)N	x	-9%[9.22 µM]	x	x	x
COc1c(C)cc(NS(=O)(=O)c2ccc3c(c2)OCCO3)cc1C	-3%	-59%	x	x	x
Cc1cc2nc(-c3ccc(SCC(=O)N4CCN(C(=O)c5ccco5)CC4)nc3)[nH]c2cc1C	0.48µM*	7.9µM*	-5%	3.5µM*	3.5µM*
O=[N+]([O-])c1cccc(-c2ccc(SCc3cccnc3)nn2)c1	u	8%	5%	u	7%
Cc1ccc(N2C(=O)c3ccccc3C2C(=O)c2ccc(O)cc2O)cc1 (stereo not drawn)	-5%	u	-4%	-1%	2%
Cc1ccc(NC(=O)C(C)Sc2nc3c(c(=O)[nH]2)CCCC3)cc1Cl (stereo not drawn)	-1%	x	x	x	x
Cc1cn(CC[C@H](N)C(=O)O)c(=O)[nH]c1=O	x	-9%[9.22 µM]	x	x	x
O=C(O)CCCc1nc(-c2ccc(Cl)cc2)no1	u	3%	1%	21%	0%
CCCNC(=S)NNC(=O)c1cc(C2CC2)nc2ccccc12	21µM*	x	0%	5%	-3%
O=C(CSc1nc2ccccc2[nH]1)c1ccccc1F	8.5µM*	x	u	1.6µM*	1.4µM*
O=C(Cc1ccc(F)cc1)Nc1nccs1	-1%	x	-11%	4%	-1%
CCCCc1ccc(-c2csc(/C(C#N)=C\c3ccco3)n2)cc1	-23%	-25%	1%	-1%	-1%
COC(=O)c1cc(Nc2cc(C)c3ccc(O)cc3n2)cc(C(=O)OC)c1	0%	x	5%	10%	0%
O=C(CSc1ccc(-c2nc3ccccc3[nH]2)cn1)Nc1ccc(S(=O)(=O)NC2CC2)cc1	1.5µM*	44%	0%	2%	-1%
CCc1ccc2oc(C(=O)Nc3cccnc3)c(C)c2c1	2.1µM*	x	4.1µM*	4µM*	u
C=CCOC(=O)C(=O)/C=C/c1ccc2c(c1)Cc1ccccc1-2	11µM*	x	7%	2%	-1%
CC(/C=C/c1ccccc1)=N\Nc1nc(-c2ccccc2)cs1	4%	-23%	-8%	-4%	-4%
CCOC(=O)/C(C#N)=C/N=c1ccc(C)cn1C	17µM*	x	u	u	u
COc1ccccc1-c1nc(-c2ccc(Br)cc2)no1	4.8µM*	16µM*	3.7µM*	5µM*	u
CCC(=O)OCc1cc(=O)n2nc(C3CC3)sc2n1	-1%	x	x	x	x
NC1=NN=C(c2ccc3c(c2)OCCO3)CS1	5.4µM*	2.5µM*	-9%	0.56µM*	1µM*
N#C/C(C(=O)c1ccccc1)=C1/CCCN1	-1%	x	5%	7%	0%
O=C(N/N=C/C1CC=CCC1)c1cc(Br)ccc1O (stereo not drawn)	13µM*	6%	1%	1%	-1%
COc1cccc(Nc2c3c(nc4nncn24)CCC3)c1	1%	-2%	x	x	x
SMILES	FLuc modulator	SMN2 splice enh	ELG1 genotox	Rab9 promoter act	NPC1 prom act
O=C(O)c1cccc(NC(=O)c2cn(-c3ccccc3)nc2-c2cc3ccccc3o2)c1	4.3µM*	21%	9%	9%	3%
CC(=O)/C(=C(/O)c1ccccc1)c1nc2ccccc2[nH]1	1%	22%	8%	17%	9%
CCc1ccc(NC(=O)c2n[nH]c(=O)c3ccccc23)cc1	u	x	u	2.5µM*	3.2µM*
Brc1ccc(C2=Nc3cccc4cccc(c34)N2)o1	12µM*	1%	3%	21%	20%
O=C(Nc1ccc(Cl)cc1)Nc1cccc2nsnc12	4.8µM*	x	u	u	u
CC1CCC(Nc2nc3c(-c4cccc(C(F)(F)F)c4)nnn3c3ccccc23)CC1 (stereo not drawn)	2%	-38%	x	x	x
Cc1ccc(C(=O)Nc2ccc(S(=O)(=O)N3CCCC3)cc2)cc1	u	x	3%	13%	1%
CC(C)n1nnnc1SCC(=O)N1N=C(c2cccs2)CC1c1cccs1 (stereo not drawn)	24µM*	x	16%	u	29%
c1nc(NCCc2cnc[nH]2)c2[nH]cnc2n1	x	-4%[9.22 µM]	x	x	x
CC(=O)CSc1nc2ccccc2o1	-16%	3%	u	19%	5%
Cc1ccc(OCC(=O)Nc2cc3nn(-c4ccccc4)nc3cc2C)cc1	1%	13%	x	x	x
CCOC(=O)c1cnc(NCc2ccc(OC)cc2OC)c2ccccc12	-8%	x	x	x	x
COc1cc2nc(Nc3ccc(F)cc3)nc(N)c2cc1OC	u	-15%	-7%	0%	1%
O=C(c1cccs1)c1no[n+]([O-])c1C(=O)c1cccs1	-22%	x	u	-40%	-42%
Cc1ccc(C(=O)O/N=C(\N)c2ccccc2)c(Cl)c1	0.085µM*	x	u	0.79µM*	2.2µM*
O=C(CN1CCc2ccccc2C1)Nc1ccc(Br)cc1	u	11%	10%	-8%	-1%
Cc1ccc(CNC(=O)CN2C(=O)C3CCCCN3c3ccc(C(=O)N(C)C)cc32)cc1 (stereo not drawn)	2%	x	x	x	x
CC(C)(C)NC(=O)c1ccc2nccnc2c1	4%	-5%	0%	1%	1%
CCS(=O)(=O)c1ccc(-c2csc(-c3ccccc3)n2)c(Cl)c1Cl	24µM*	-50%	21µM*	-1%	8%
COc1ccc2nc(NC(=O)CSc3nnc(N)s3)sc2c1	u	10µM*	16%	2µM*	u
CN(C(=O)/C=C/c1ccco1)c1ccccc1C(=O)O	-6%	x	0%	-9%	-3%
Cc1ccc(Nc2c(-c3c[nH]c4ccccc34)nc3cc(C)ccn23)cc1	-11%	14µM*	x	x	x
COC(=O)c1cc2occc2n1Cc1nc(-c2cccc(Br)c2)oc1C	-3%	-9%	x	x	x
O=C(NN=C1c2ccccc2-c2ccccc21)c1ccccn1	5.4µM*	-19%	3%	15%	21%
O=C(CCN1C(=O)C2CCCCC2C1=O)Nc1cc(F)ccc1F (stereo not drawn)	1%	x	1%	-3%	-3%
C=CCn1c(NC(=O)c2ccccc2)nc2ccccc21	24µM*	x	13%	u	u
CCCOc1ccc(/C=N/Nc2ccccn2)cc1OC	3.4µM*	10µM*	u	2µM*	u
CCc1ccccc1NC(=O)c1sc2nc(C)cc(C)c2c1N	u	x	2%	12%	-1%
O=C(CCN1C(=O)S/C(=C\C=C\c2ccccc2)C1=O)Nc1ccc(O)cc1	u	x	13µM*	3.5µM*	3.5µM*
